An excerpt weighted towards active compounds, which were near 2.4% of everything screened.
PP1 inh: blocks human PP1-alpha phosphatase, a PP5 counter-screen. 320,000 compounds, 0.9% hits. purified PP1alpha, OMFP fluorescence. P62136. inhibition, % at 6.7 µM;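 active means inhibition above the mean inhibition of all tested compounds plus 3 SD, computed separately for each screening campaign, cut at about 15% in these data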
PREPL inhibitor: inhibitors of human prolyl oligopeptidase-like enzyme PREPL; recombinant PREPL, fluorescence polarization activity-based probe; inhibition, % at 5.96 µM; 320,000 compounds, 0.68% hits; in the data active means inhibition above about 43%
NadD inh: inhibitors of Staphylococcus aureus NadD. purified NadD enzyme, colorimetric absorbance read-out. inhibition, % at 20 µM. 360,000 compounds, 0.78% hits. AID 602399; in the data active means inhibition above about 26%
Rpn11 inh: inhibitors of human proteasome Rpn11; O00487; human 26S proteasome, Ub4-pepOG fluorescence polarization; 20S core pre-blocked with epoxomicin; inhibition, % at 20 µM; 360,000 compounds, 0.59% hits;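 active means inhibition at 20 µM, scaled to each plate's controls, above about 33%, limit read from the data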
PP5 primary: blocks human protein phosphatase 5 activity | purified PP5c, OMFP substrate fluorescence | 320,000 compounds, 0.18% hits | inhibition, % at 6.7 µM | P53041;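 active means inhibition above the campaign's mean inhibition across all tested compounds plus 3 SD, cut at about 9.5% in these data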
Target sequence (P53041 whole entry, looked up): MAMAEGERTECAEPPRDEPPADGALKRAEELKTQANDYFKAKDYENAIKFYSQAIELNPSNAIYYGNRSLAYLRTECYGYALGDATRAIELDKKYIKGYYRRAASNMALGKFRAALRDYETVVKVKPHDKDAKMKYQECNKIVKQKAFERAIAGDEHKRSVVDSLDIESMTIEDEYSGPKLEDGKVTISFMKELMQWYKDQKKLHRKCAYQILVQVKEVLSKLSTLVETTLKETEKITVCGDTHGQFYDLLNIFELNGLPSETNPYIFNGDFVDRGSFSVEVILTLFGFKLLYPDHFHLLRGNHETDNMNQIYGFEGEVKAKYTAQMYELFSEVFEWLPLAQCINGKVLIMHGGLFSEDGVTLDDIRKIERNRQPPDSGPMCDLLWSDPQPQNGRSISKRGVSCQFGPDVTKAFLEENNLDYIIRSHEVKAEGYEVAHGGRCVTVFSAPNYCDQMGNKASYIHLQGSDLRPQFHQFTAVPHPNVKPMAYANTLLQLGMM
NadD inh conf: confirmation of Staphylococcus aureus NadD inhibitors. 2,000 compounds, 13% hits. AID 624309. purified S. aureus NadD, colorimetric enzyme assay. inhibition, % at 20 µM. shares compounds with NadD inh; in the data active means inhibition mostly above about 42%, no sharp cut-off; inactive means mostly below about 42%
Numbers stand for hits; - = inactive; . = no result shown.

SMILES	PP1 inh	PREPL inhibitor	NadD inh	Rpn11 inh	PP5 primary	NadD inh conf
O=c1c2c(c(-c3ccccc3)nn1Cc1ccccc1)CCCC2	-	-	-	-	-	.
CCOC(CNC(=O)C1CCN(S(=O)(=O)c2ccc3nc4c(c(C(=O)O)c3c2)CCCCC4)CC1)OCC	-	-	-	-	-	.
COc1ccccc1/C=C/C=N/NC(=O)c1cc(-c2ccco2)[nH]n1	-	-	43	-	-	54
Nc1ccccc1Sc1nc2ccccc2[nH]1	-	-	34	-	-	-
O=C(O)COc1ccc(/C=N/NC(=O)C2CCCN2S(=O)(=O)c2ccc(Cl)cc2)cc1 (stereo not drawn)	-	-	-	-	-	.
COC(=O)Nc1sc2c(c1C(=O)NCc1ccco1)CCC2	-	-	-	-	-	.
Nc1nonc1-n1nnc(C(=O)N/N=C/c2c(Cl)cccc2Cl)c1CSC1=NCCS1	-	-	34	-	-	-
Cc1cccc(Nc2nnc(SC/C(O)=C(\C#N)c3nc4ccccc4[nH]3)s2)c1	-	-	32	-	-	-
C=CCn1c(C)cc(-c2csc(NC(=O)CCc3nc4ccccc4c(=O)[nH]3)n2)c1C	-	-	52	-	-	-
O=C1[C@H]2[C@@H](c3ccc(F)cc3)N3C(=O)N(c4cccc(Br)c4)C(=O)[C@@]3(Cc3ccc(Cl)cc3)[C@H]2C(=O)N1C1CCCCC1	-	-	31	-	-	-
Nc1c(C(=O)N/N=C/c2ccccc2Cl)oc2nc(-c3ccccc3)cc(-c3ccco3)c12	-	-	31	.	-	-
N#C/C(=C/c1ccc(F)cc1)c1nnc(NC(=O)c2ccccc2)s1	-	-	36	-	-	-
COc1ccc(Oc2c(OC)cc(NCc3ccc(CN)cc3)c3ncccc23)cc1	.	.	70	-	.	66
O=C(CNC(=O)c1ccccc1F)OCc1nc2ccc(Cl)cc2n1CCO	-	-	-	-	-	.
Cc1ccc(CNC(=O)c2ccc(N3CCC4(CC3)CC(c3ccccc3)=NO4)c(NC(=O)c3ccc(Cl)c([N+](=O)[O-])c3)c2)cc1	15	-	36	-	-	-
CSc1ccc(/C=C/c2ccc3cccc(O)c3n2)cc1	-	-	-	-	-	.
CCOc1ccc(CCN2C(=O)C(=O)N([C@@H](Cc3ccccc3)CN3CCC[C@H]3CN3C(=O)C(=O)NC[C@@H]3Cc3ccccc3)C[C@@H]2CC(C)C)cc1	.	.	-	.	.	.
CCCCCCCCN1C(=O)[C@H](CC(=O)NCCC(C)C)C[C@@]2(C(=O)OC)CCCCC=C12	.	.	-	.	.	.
CCOc1ccc(CCN2C(=O)C(=O)N([C@@H](Cc3ccc(O)cc3)CN3CCC[C@H]3CN3C(=O)C(=O)NC[C@@H]3Cc3ccccc3)C[C@@H]2Cc2ccc(O)cc2)cc1	.	.	30	.	.	-
Nc1nc(N)c(C=Nc2ccc(Br)cc2)c(Nc2ccc(Br)cc2)n1	-	-	36	-	-	-
Cc1cc2cc(CNC(=O)Nc3ccc(Cl)c(Cl)c3)ccc2n1C	-	-	31	-	-	-
FC(F)(F)c1cc(-c2ccco2)nc(NCc2ccco2)n1	-	-	34	-	-	-
CC(NC(=O)c1c(N)[nH]c(C(=O)c2ccccc2)c1-c1ccccc1Br)c1cccc2ccccc12 (stereo not drawn)	.	.	35	.	.	-
O=C1NC[C@H](Cc2ccccc2)N(C[C@@H]2CCCN2C[C@H](Cc2ccccc2)N2C[C@H](Cc3ccc(O)cc3)N(CCc3ccccc3)C(=O)C2=O)C1=O	.	.	44	.	.	49
Oc1ccc(C[C@H]2CNC(=S)N2CC2CCCN2C[C@H](Cc2ccc(O)cc2)N2C[C@H](Cc3ccc(O)cc3)N(CC3CCCCCC3)C2=S)cc1 (stereo partly drawn)	.	.	55	-	.	-
SMILES	PP1 inh	PREPL inhibitor	NadD inh	Rpn11 inh	PP5 primary	NadD inh conf
CN1CCN(c2ccc(NC(=O)c3cc4ccccc4o3)cc2)CC1	-	-	-	-	-	.
O=C(N/N=C/c1c(Nc2cccc(C(F)(F)F)c2)nc2ccccn2c1=O)c1ccccc1[N+](=O)[O-]	-	-	32	-	-	-
CC1CCCCN1S(=O)(=O)c1ccc(C(=O)Nc2nnc(-c3ccco3)o2)cc1 (stereo not drawn)	-	-	-	-	-	.
Cc1ccc(Cn2c(=N)c(C(=O)NCc3ccco3)cc3c(=O)n4ccccc4nc32)cc1	16	-	43	-	-	-
N=c1c(S(=O)(=O)c2ccc(Cl)cc2)cc2c(=O)n3ccccc3nc2n1Cc1ccco1	-	-	43	-	-	-
COc1ccc(S(=O)(=O)Cc2ccc(C(=O)NCC(OC)OC)o2)cc1	-	-	-	-	-	.
CC(C)c1ccc(OCC(=O)NNC(=S)NC(=O)c2cccs2)c(Br)c1	-	-	25	-	-	-
CCOc1cc(/C=C2\N=C(SC)SC2=O)cc([N+](=O)[O-])c1OC(C)=O	-	-	46	-	-	-
O=C(N/N=C/c1ccco1)c1cccc(N2Cc3ccccc3C2)c1	-	-	35	-	-	-
CC1=NN2C(=N)/C(=C\c3cc(C)n(-c4ccccc4)c3C)C(=O)N=C2S1	-	-	-	-	-	.
COc1cccc(-c2c(C(=O)N/N=C(\C)c3ccc(Cl)s3)nnn2-c2nonc2N)c1	-	-	32	-	-	-
CCOc1ccc(/C=C/C(=O)c2cc(Br)ccc(=O)c2O)cc1	-	-	32	-	-	-
CC(C)N1CCC(C)(C(=O)Nc2ccc(Cl)c(Cl)c2)C1 (stereo not drawn)	.	.	-	-	.	.
O=C(NCCCN1CCCC1=O)C(=O)NCC1OCCN1S(=O)(=O)c1ccc(Cl)cc1 (stereo not drawn)	-	-	-	-	-	.
CCOc1cc(/C=C2\N=C(SCC)SC2=O)cc([N+](=O)[O-])c1OC(C)=O	-	-	30	-	-	-
O=C(Nc1nnc(-c2ccco2)o1)c1ccc(S(=O)(=O)N2CCCCC2)cc1	.	.	-	-	.	.
CCOc1cc(OCC)cc(C(=O)N2CCC[C@H]2C(=O)N2CCC[C@H]2C(=O)N[C@@H](C)c2ccccc2)c1	.	.	-	.	.	.
O=S(=O)(Nc1c(S(=O)(=O)c2ccccc2)c2nc3ccccc3nc2n1C1CCCCC1)c1ccccc1	-	-	32	-	-	48
COc1ccc(C2(C)CC(C)(C)Nc3ccccc32)cc1 (stereo not drawn)	-	-	-	-	-	.
CSc1ccc(CN2CCN(C(=O)CC(C)C)CC2)cc1	-	-	-	-	-	.
COc1cc(/C=C/C(=O)c2c(O)cc(C)oc2=O)cc(OC)c1O	-	-	-	-	-	.
O=C(O)c1ccc(-c2cccc(-c3nn4c(=O)cc(N5CCNCC5)nc4s3)c2)cc1	.	.	-	-	.	.
N=C1SC(c2ccccc2)C(=O)N1c1ncc(Cc2ccccc2Cl)s1 (stereo not drawn)	16	-	50	-	-	50
Cc1cc(O)c(-c2cc(C(=O)Nc3sc4c(c3C(=O)NCc3ccco3)CCC4)[nH]n2)cc1C	-	-	36	-	-	-
COc1cc(NC(=O)CN2C(=O)NC(C)(c3ccccc3)C2=O)c(C)cc1[N+](=O)[O-] (stereo not drawn)	-	-	-	-	-	.
Oc1ccc(C[C@H]2CNC(=S)N2CC2CCCN2C[C@H](Cc2ccc(O)cc2)N2C[C@H](Cc3ccccc3)N(CC3CCCCC3)C2=S)cc1 (stereo partly drawn)	.	.	51	-	.	55

Screens (PubChem)
